TDP1 block – blocks human tyrosyl-DNA phosphodiesterase 1 | Q9NUW8 | recombinant TDP1, AlphaScreen DNA substrate cleavage | Potency, µM (doses to about 130 µM), actives largely listed as inhibitors | hit rate 0.28% among 350,000 | AID 485290; further: nearly all actives have a fitted effect of over 40% in size
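Recombinant human Tdp1 (E. coli-expressed, 1 nM final) preincubated with compounds 15 min at room temperature, then 5'-biotin/3'-phosphotyrosine-FITC DNA substrate (15 nM final) added for 5 min. AlphaScreen beads (10 ug/ml final) added 10 min; cleavage lowers signal.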
VDR inhibitor – blocks the human vitamin D receptor. P11473. VDR-SRC2-3 peptide fluorescence polarization, 2 h. Potency, µM, actives largely listed as inhibitors. hit rate 0.93% among 400,000. AID 504847
Target sequence (P11473 whole entry, looked up): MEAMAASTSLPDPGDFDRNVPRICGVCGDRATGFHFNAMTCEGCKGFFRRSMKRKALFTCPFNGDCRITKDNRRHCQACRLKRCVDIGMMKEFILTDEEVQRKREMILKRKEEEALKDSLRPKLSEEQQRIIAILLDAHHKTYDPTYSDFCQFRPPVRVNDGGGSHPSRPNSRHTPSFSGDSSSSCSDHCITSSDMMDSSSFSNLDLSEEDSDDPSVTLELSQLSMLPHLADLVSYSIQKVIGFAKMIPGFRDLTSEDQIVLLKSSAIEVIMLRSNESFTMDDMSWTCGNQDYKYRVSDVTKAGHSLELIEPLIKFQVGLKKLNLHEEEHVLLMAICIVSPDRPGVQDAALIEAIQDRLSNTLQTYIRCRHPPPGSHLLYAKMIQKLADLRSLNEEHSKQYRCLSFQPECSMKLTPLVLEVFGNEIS
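VDR–SRC2-3 interaction, FP format. Cmpds 23 nl via pintool, brief spin, 2 h ambient incubation.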
TDP1 cell CPT – growth inhibition of DT40 Tdp1-/-;hTDP1 cells with camptothecin (screen for TDP1 inhibitors). Potency, µM (highest dose often 46.2 µM), most hits filed as inhibitors. hit rate 12% among 420,000. AID 686979. chicken DT40 Tdp1-/-;hTDP1 cells + 20 nM CPT, ATP luminescence, 48 h; further: nearly all actives have a fitted effect of over 55% in size
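Chicken DT40 Tdp1-/- cells complemented with human TDP1, 400 cells/well, exposed to compounds plus 20 nM camptothecin for at least 48 h at 37 C; viability read as ATP content by CellTiter-Glo luminescence.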
GCN5L2 inh – inhibitors of human GCN5L2 histone acetyltransferase. AID 504327. Potency, µM (titrated, usually from 58.9 µM), hits mostly inhibitors. hit rate 0.21% among 390,000. GCN5L2 HAT assay, ThioGlo1 CoA-SH fluorescence. Q92830
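GCN5L2 (20 nM) in 50mM HEPES pH 7.5, 0.1mM EDTA, 0.01% Tween-20 preincubated 15 min with compounds at room temperature. Reaction started with H3(1-25) 75uM, acetyl-CoA 70uM, ThioGlo1 50uM; CoA-thiol fluorescence (Ex340/Em540) read at 0 and 20 min.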
PLK1 PBD inh – inhibitors of human PLK1 polo-box domain binding; Plk1 PBD binding of FITC phosphopeptide, fluorescence polarization; hit rate 2.8% among 360,000; P53350; Potency, µM, most hits filed as inhibitors; AID 720504; further: series mostly up to about 57 µM; nearly all actives have a fitted effect of over 65% in size
TDP1 cell noCPT – qHTS for Inhibitors of human tyrosyl-DNA phosphodiesterase 1 (TDP1): qHTS in cells in absence of CPT | DT40 Tdp1-/- hTDP1 cells, no CPT, ATP luminescence, 48 h | Potency, µM (highest dose often 46.2 µM), actives largely listed as inhibitors | hit rate 15% among 420,000; further: nearly all actives have a fitted effect of over 55% in size
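Compound effects on proliferation are scored in DT40 Tdp1-/-;hTDP1 cells in the absence of CPT. ATP levels (CellTiter-Glo luminescence) are recorded after a ≥48 hr, 37 °C incubation.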
Numbers stand for hits; 0 = inactive; ? = inconclusive; - = no result given; [ ] = another dose, or the depositor's remark. A selection: hits, their analogues and other compounds. The true share with any hit is near 18%. The call rests on the fitted dose curve; in most records, active means well fitted curve in the direction sought with a large enough effect; inconclusive means small, poorly fitted or top-dose-only effect, or another doubt; inactive means no such curve, though single readings can be large; an effect the other way counts as inactive or inconclusive.

SMILES | TDP1 block | VDR inhibitor | TDP1 cell CPT | GCN5L2 inh | PLK1 PBD inh | TDP1 cell noCPT
CC1CN(S(=O)(=O)c2ccc(C(=O)Nc3nnc(-c4ccccn4)o3)cc2)CC(C)O1 (centres undefined) | 0 | 0 | 0 | 0 | 0 | 0
COCCNC(=S)N1CCCC(CO)C1 (centres undefined) | 0 | 0 | 0 | 0 | 0 | 0
COC(CN(C(=O)CCl)C(C(=O)NC1CCCCC1)c1ccc(C)cc1)OC (centres undefined) | 0 | 0 | 16µM | 0 | 0 | 13µM
CCn1c(SCC(=O)N2CC(C)OC(C)C2)nc2c([nH]c3ccccc32)c1=O (centres undefined) | 0 | 0 | 0 | 0 | 0 | ?
Cc1occc1-c1nnc(SCC(=O)c2c(N)n(C3CC3)c(=O)[nH]c2=O)n1C | 0 | 0 | 0 | 0 | 0 | 0
COc1ccc(NC(=O)c2cc(C3CCCCN3C(=O)CCCc3ccccc3)on2)c(C)c1 (centres undefined) | - | - | 0.73µM | - | 0 | 0
CC(C(=O)NCC(=O)Nc1ccc(F)c(F)c1F)N1CCN(Cc2ccc(C#N)cc2)CC1 (centres undefined) | 0 | 0 | 0 | 0 | 0 | 0
CCOc1ncccc1C(=O)OCC(=O)Nc1ccc(C(N)=O)cc1 | 0 | 0 | 0 | 0 | 0 | 0
O=C(/C=C/c1ccccc1)NC(=S)Nc1ccccc1C(=O)NC1CCCCC1 | 0 | 0 | ? | 0 | 0 | ?
CC(C)Cn1c(=O)c2ccccc2n2c(CCC(=O)NC(C)c3ccccc3)nnc12 (centres undefined) | 0 | 0 | 0 | 0 | - | 0
CCc1ccc(C(=O)c2cn(CC(=O)Nc3ccc4c(c3)OCCO4)c3ccc(C)cc3c2=O)cc1 | 0 | 0 | 0 | 0 | - | 0
CC(=O)Nc1ccc(Nc2ccc3c4c(cc(=O)n3C)-c3ccccc3C(=O)c24)cc1 | 0 | 0 | 0 | 0 | 0 | 6.5µM
CC(NC(=O)/C(C#N)=C1\N=C(NC(=O)c2cccs2)c2ccccc21)c1ccccc1 (centres undefined) | 0 | 0 | ? | 0 | 0 | 16.4µM
CC(C)c1ccc(NC(=O)CSC2=Nc3ccccc3C3=NC(CCC(=O)NC4CCCCC4)C(=O)N23)cc1 (centres undefined) | 0 | 0 | 23µM | 0 | - | 23µM
COc1ccc2c(c1)/C(=C\c1cccc(/C=C3/C(=O)Nc4ccc(OC)cc43)n1)C(=O)N2 | - | ? | 1.64µM | - | 0 | 1.84µM
Cc1cc(Sc2ccc([N+](=O)[O-])cn2)ccc1Br | - | 0 | 0 | - | 0 | ?
O=C(Nc1ccc2c(c1)CCO2)Nc1nnc([C@H]2C[C@H](O)[C@@H](CO)O2)s1 | - | - | 0 | - | 0 | 0
Cc1cccc(N(CC(=O)NCCSCc2cccc(Cl)c2)S(=O)(=O)c2ccccc2)c1C | - | 0 | ? | 0 | - | 21µM
COc1ccc(-n2c(C)cc(C(=O)COC(=O)c3ccc(O)cc3O)c2C)cc1 | 0 | 0 | 8.2µM | 0 | 0 | 5.2µM
Cc1cc(NS(=O)(=O)c2ccc(NC(=O)COc3cc(C)c(Cl)c(C)c3)cc2)no1 | 0 | 0 | 0 | 0 | ? | ?
COc1ccc(CCNC(=O)c2ccc(CNc3nc(=S)[nH]c4ccccc34)cc2)cc1OC | 0 | 0 | 15µM | 0 | 0 | ?
CN(CC(=O)NCc1ccccc1)S(=O)(=O)c1ccc2[nH]c3c(c2c1)CCCC3 | 0 | 0 | ? | 0 | - | ?
CCc1nnc(NC(=O)C2c3ccccc3Oc3ccccc32)s1 | 0 | 0 | ? | 0 | 0 | ?
CC(O)(c1cccnc1)c1nc(-c2cccc(C(F)(F)F)c2)cs1 (centres undefined) | - | - | 18µM | - | 0 | 15µM
O=C(N/C(=C\c1cccc([N+](=O)[O-])c1)C(=O)N(CCO)CCO)c1ccco1 | 0 | 0 | 0 | 0 | 0 | 0
SMILES | TDP1 block | VDR inhibitor | TDP1 cell CPT | GCN5L2 inh | PLK1 PBD inh | TDP1 cell noCPT
CC1CCCCC1NCC(=O)Nc1ccccc1-c1ccccc1 (centres undefined) | 0 | 0 | ? | 0 | 0 | 18.4µM
S=c1[nH]c2cc(Cl)ccc2s1 | 0 | 0 | 0 | 0 | 1.9µM | 0
CCCc1cc(=O)n2c(C(=O)Nc3ccc(OCC)cc3)c(C(=O)Nc3ccc(C)cc3)sc2n1 | 0 | 0 | ? | 0 | - | ?
CCOc1ccc(N(C(=O)c2snc(C(N)=O)c2N)C(C(=O)NC2CCCC2)c2ccncc2)cc1 (centres undefined) | - | 0 | 0 | 0 | 0 | 0
COc1cc2ccccc2cc1C(=O)Nc1cccc(-c2nc3cc(C)c(C)cc3o2)c1C | - | 0 | 0 | 0 | - | 0
CCOC(=O)C(C#N)=C1CCC=C(C)C1 | - | - | 0 | - | 0 | 0
CN(c1ccccc1)S(=O)(=O)c1ccc(C(=O)NNC(=O)c2ccccc2)cc1 | 0 | 0 | 0 | 0 | 0 | 0
CN(C)S(=O)(=O)c1ccc(NC(=O)CCCNC(=O)c2ccc(Cl)cc2)cc1 | - | 0 | 0 | 0 | 0 | 0
COCCNc1nc(Nc2ccc(C)cc2C)c2sc(-c3ccccc3)cc2n1 | - | - | 26µM | - | 0 | 18µM
Cc1ccc(Cl)cc1N1CCN(C(=O)CCCn2c(=O)c3cccn3c3cccnc32)CC1 | 0 | 0 | ? | 0 | 0 | 29µM
COc1cc(CN2CCN(c3cccc(C)c3C)CC2)cc(Br)c1O | 0 | 0 | 13µM | 0 | 0 | 20.6µM
CCCCCCCCN1C(=O)[C@H](CC(=O)NCCCOCCCC)C[C@@]2(C(=O)OCC)CCCC=C12 | - | - | 13µM | - | 0 | 16µM
O=C(CNC(=O)C1CCCCC1)OCc1ccccc1 | 0 | 0 | 0 | - | - | 0
Nc1ccccc1SCC(=O)Nc1ccc(N2CCOCC2)cc1 | 0 | ? | 0 | 0 | 0 | 0
O=C1CCc2ccc(NS(=O)(=O)c3ccc(F)cc3)cc2N1 | 0 | 0 | ? | 0 | 0 | ?
O=C(Nc1ccc(OC(F)F)cc1)Nc1cccc(C(F)(F)F)c1 | 0 | 0 | 3.7µM | 0[0.501 µM] | 0 | 4.6µM
Cc1ccc(CNS(=O)(=O)c2ccc3[nH]c4c(c3c2)CCCC4)cc1 | 0 | 0 | 0 | 0 | - | 0
COc1cc(/C=N/NC(=S)NCc2ccco2)cc(OC)c1OC | 0 | 0 | 16.4µM | 0 | 0 | ?
Cc1cc(NC(=O)CSCC(=O)N(C)Cc2c(F)cccc2Cl)no1 | 0 | 0 | 0 | 0 | 0 | 0
COc1ccc(NC(=O)CSc2nc(-c3cccc(C)c3)[nH]c2-c2ccccc2)cc1OC | 0 | 0 | 9.2µM | 0 | - | 6.5µM
Cc1ccc(C(=O)OCC(=O)Nc2sccc2C(N)=O)cc1NC(=O)c1ccco1 | 0 | 0 | ? | 0 | 0 | 6.5µM
O=C(O)CC1S/C(=N/N=C/c2ccc(-c3ccc(Cl)c([N+](=O)[O-])c3)o2)NC1=O (centres undefined) | 0 | 0 | 0 | 0 | 0 | 0
CC(C)C(NC(=O)c1ccc(Cl)cc1Cl)C(=O)NCCc1ccccn1 (centres undefined) | 0 | 0 | 0 | 0 | 0 | 0
Cc1cc(NC(=O)c2cccn2-c2nnc(N3CCCCC3)s2)ccc1Br | 0 | 0 | ? | 0 | - | ?
CC1Cc2ccccc2N1C(=O)C1CCCN(S(=O)(=O)c2cccc3cccnc23)C1 (centres undefined) | 0 | 0 | 13µM | 0 | 0 | 13µM
Cc1ccccc1N1CCN(C2CCCN(C(=O)c3ccccn3)C2)CC1 (centres undefined) | 0 | 0 | 0 | 0 | 0 | 26µM
O=C(Cn1c(C(F)(F)F)nc2ccccc21)N=Nc1c(O)[nH]c2ccc(Br)cc12 | 0 | 0 | ? | 0 | 0 | 18µM
S=C(NCc1ccco1)N/N=C/c1ccc(Cl)cc1 | 0 | 0 | ? | 0 | 0 | 20.6µM

Screening results as filed in PubChem.
